Laboratory results published in PubChem BioAssay (Tox21).
The source made the active and inactive calls. Calls follow the shape of the dose curve; as a rule, active = well fitted curve in the direction sought with a large enough effect in the repeat runs; inconclusive = weak or mixed curves; inactive = flat fitted curve, though single readings scatter.

Assay: qHTS assay to test for compound auto fluorescence at 460 nm (blue) in HEK293 cell free culture (AID 720681)
Settings: cell-free medium, autofluorescence 405/460 nm (blue); series mostly up to 91.3 µM; fluorescence, % of fluorescent control: at the top concentration
Source text: U.S. Tox21 Program National Center for Advancing Translational Sciences [NCATS] NIH Chemical Genomics Center [NCGC] U.S. Environmental Protection Agency [EPA] National Institutes of Environmental Health Sciences [NIEHS] National Toxicology Program [NTP] U.S. Food and Drug Administration [FDA] Tox21 Assay Overview: Compound auto fluorescence often interferes with screening of the compound library against various biological targets and signaling pathways. Some of these compounds may have fluorophoric properties. Such properties may interfere with the assay outputs resulting in false positives and/or negatives. To decrease such complications and ensure the compound activities are relevant in terms of biological response, the Tox21 10K compound library was screened for auto fluorescence. From the fluorophores used as reporter signals in our screening assays, the auto fluorescence equivalencies of compounds against three fluorophores have been evaluated: Triamterene, Fluorescein and Rose Bengal sodium for blue, green and red fluorescence, respectively. The fluorescence intensities were measured using Excitation/Emission wavelengths at 405/460nm, 485/535nm and 540/590nm for blue, green and red labels, respectively. This assay includes the blue fluorescence data.
Tox21 Assay Protocol Summary: 5 uL of culture medium (DMEM containing 10% FBS) per well was dispensed into black wall/clear bottom 1536-well plates using a Multidrop Combi Dispenser (ThermoFisher Scientific, Waltham, MA). After 23 nL compound or DMSO vehicle was transferred into assay plate by a pintool work station (Kalypsys, San Diego, CA), fluorescence intensities in the assay plates were measured by an Envision (PerkinElmer, Shelton, CT) plate reader using three labels for measuring blue, green and red fluorescence at […] 460, 535 and 590nm respectively.
% is scaled to controls: 0 for no effect and ±100 for the full control effect.

Row | SMILES | Potency | fluorescence, % of fluorescent control
1 | Cc1cc(N=Nc2ccccc2C)ccc1N | inactive | 
2 | ClC1=C(Cl)[C@]2(Cl)[C@H]3[C@H]([C@H]4C=C[C@H]3C4)[C@@]1(Cl)C2(Cl)Cl |  | -0.0372% (inactive)
3 | CCC(C)c1cc([N+](=O)[O-])cc([N+](=O)[O-])c1OC(=O)C=C(C)C (stereo not given) |  | -0.0007% (inactive)
4 | COc1cc(C=O)cc2c1[C@H](COC(N)=O)[C@]1(OC(C)=O)ON2C[C@H]2[C@@H]1N2C(C)=O |  | -0.0101% (inactive)
5 | Nc1ccccc1C(=O)OC/C=C/c1ccccc1 |  | 0.0249% (inactive)
6 | ClCc1ccc(Cl)cc1Cl |  | 0.0052% (inactive)
7 | CC(C)(C)c1cc([N+](=O)[O-])cc(C(C)(C)C)c1O |  | -0.411% (inactive)
8 | O=[N+]([O-])c1cc(C(F)(F)F)c(Cl)c([N+](=O)[O-])c1Cl |  | -0.716% (inactive)
9 | CC1CCC(C(C)C)C(OC(=O)c2ccccc2N)C1 (stereo not given) | inactive | 
10 | CC(=O)[O-].CC(=O)[O-].O.O.[Cd+2] |  | -0.0326% (inactive)
11 | [Hg+2].[I-].[I-] |  | 0.17% (inactive)
12 | Fc1cccc(Cl)c1CCl |  | -0.129% (inactive)
13 | CN(C)S(=O)(=O)N(SC(F)(Cl)Cl)c1ccccc1 |  | -0.286% (inactive)
14 | Nc1ccc(Cc2ccc(N)c(Cl)c2)cc1Cl |  | 0.088% (inactive)
15 | N#CC(Cl)Cl |  | 0.0756% (inactive)
16 | C[C@@H]1CC[C@@]2(OC1)O[C@H]1[C@@H](O)[C@H]3[C@@H]4CC[C@H]5C[C@@H](O[C@@H]6O[C@H](CO)[C@H](O[C@@H]7O[C@H](CO)[C@@H](O)[C@H](O[C@@H]8OC[C@@H](O)[C@H](O)[C@H]8O)[C@H]7O[C@@H]7O[C@H](CO)[C@@H](O)[C@H](O[C@@H]8O[C@H](CO)[C@@H](O)[C@H](O)[C@H]8O)[C@H]7O)[C@H](O)[C@H]6O)[C@H](O)C[C@]5(C)[C@H]4CC[C@]3(C)[C@H]1[C@@H]2C |  | 0.047% [at 95.7 µM] (inactive)
17 | O=C/C(Cl)=C(/Cl)C(=O)O | inactive | 
18 | CC1(C)CN=C(NN=C(/C=C/c2ccc(C(F)(F)F)cc2)/C=C/c2ccc(C(F)(F)F)cc2)NC1 |  | 0.267% (inactive)
19 | CCCCOCN(C(=O)CCl)c1c(CC)cccc1CC |  | -0.154% (inactive)
20 | CC(C)(C)C(O)/C(=C\c1ccc(Cl)cc1Cl)n1cncn1 (stereo not given) |  | -0.173% [at 95.7 µM] (inactive)

Row | SMILES | Potency | fluorescence, % of fluorescent control
21 | CC(C)(C)c1ccc(CSc2cnn(C(C)(C)C)c(=O)c2Cl)cc1 |  | -0.0963% (inactive)
22 | O=C(NC(=O)c1c(F)cccc1F)Nc1cc(Cl)c(OC(F)(F)C(F)F)c(Cl)c1 |  | -0.267% (inactive)
23 | CCCCCCCCCCCCCN1CC(C)OC(C)C1 (stereo not given) |  | -0.0565% (inactive)
24 | O=[N+]([O-])c1ccc(Oc2ccc(C(F)(F)F)cc2[N+](=O)[O-])cc1 |  | 0.0076% (inactive)
25 | CCCCCCCCc1ccc(O)cc1 |  | -0.258% (inactive)
26 | ClC(Cl)=C(c1ccc(Cl)cc1)c1ccc(Cl)cc1 | inactive | 
27 | O=C(CCl)C(Cl)Cl |  | 0.186% (inactive)
28 | CN(C)CCc1c[nH]c2cccc(O)c12 |  | 1.77% (inactive)
29 | CC(C)CC(C)Nc1ccc(Nc2ccccc2)cc1 (stereo not given) |  | 0.416% (inactive)
30 | CCCN(CCC)CCc1c[nH]c2ccccc12 |  | -0.0067% (inactive)
31 | CCCCCCCCCCCCCC[P+](CCCCCC)(CCCCCC)CCCCCC (tested in a mixture with another compound) |  | 0.141% (inactive)
32 | CCC[CH2][Sn]([CH2]CCC)([CH2]CCC)[O]C(=O)c1ccccc1 |  | -0.103% (inactive)
33 | CCOCCOC(C)=O |  | -0.442% (inactive)
34 | O=C(O)C1C2CCC(O2)C1C(=O)O (stereo not given) | inactive | 
35 | Cc1cc(SCc2sc(-c3ccc(C(F)(F)F)c(F)c3)nc2C)ccc1OCC(=O)O |  | -0.107% (inactive)
36 | Cc1cc(C)c(C2=C(OC(=O)CC(C)(C)C)C3(CCCC3)OC2=O)c(C)c1 |  | -0.133% [at 95.7 µM] (inactive)
37 | N#CCCSCCC#N |  | 0.169% (inactive)
38 | CCOP(=O)(NC(C)C)Oc1ccc(SC)c(C)c1 (stereo not given) |  | -0.439% (inactive)
39 | CSCCCN=C=S |  | -0.167% (inactive)
40 | CN(C)C(=S)[S-].CN(C)C(=S)[S-].[Cu+2] |  | -0.0097% [at 18.6 µM] (inactive)
